# Results published in the OligoGym collection.
# Molecular target: TNFAIP6
# Assay: pooled miR-30 sensor sort-seq; sequence = guide strand
# Settings: shRNA
# Further: reference of the scale not given here.
row,Sequence,sensor-assay potency score (higher = more potent)
1,TGAAGCATCACTTAGAAACTTC,0.148
2,TTATCTTCGTACTCATTTGGGA,-0.091
3,TTGAGTGTCTTCCCATAGCAAG,-1.58
4,TTGTATTTTTTCCTTGACTGGA,-0.793
5,TATCTTCGTACTCATTTGGGAA,-0.842
6,TAAAAATTTGCTTTGGATCTGT,0.758
7,TACTTGAGTCTAATGTGCCAGT,-0.543
8,TAGTACTTGTATTTTTTCCTTG,-0.262
9,TTCAAATTCACACACCGCCTTA,-0.588
10,TTCCAGTAGAAGTAGTACTTGT,-0.0924

# Molecular target: TNFRSF10A
# Assay: as above
# Settings: shRNA
row,Sequence,sensor-assay potency score (higher = more potent)
1,TTGAAGGTCTTGTGGACCCGGA,0.23
2,TCTTCTAAGTAGATGAACTTTC,-0.791
3,TGTATTAACTCCTAACACCTAA,-0.808
4,TTTCGTGAGGTCCAGCTGCCTC,-0.987
5,AAACTTGTCAAAGAACAGCATC,-1.04
6,TTGCATACAAGGCATCCCCTGG,-0.804
7,TCTAAGTAGATGAACTTTCCAG,-0.118
8,TTGATCATGAAGTTTGATGGTT,0.371
9,TTCTTTGTGGACACACTCGATG,-0.86
10,TTAACTCCTAACACCTAAGAGG,-0.905
11,TTGATGGTTGCAGCTGAGCTAG,-1.28

# Molecular target: TNIP2
# Assay: as above
# Settings: shRNA
row,Sequence,sensor-assay potency score (higher = more potent)
1,TAACAGTCGATTTTCTTCCTGC,0.411
2,TTCTTCTAGTCGCTCAGTCAGC,-0.848
3,TTGCTCGTCACTGAAGCACTGC,0.0739
4,TTCTCTTCCAACTGTCTGTTGA,0.202
5,TTTCTCTTCCAACTGTCTGTTG,-0.51
6,TTCAACGTGAGTCACCTTCTGT,-0.171
7,TTCTGACATGAAGTCATCCTTG,-0.577
8,TTGAATCCTACTTTGAGCCCGT,0.603
9,TTTTCTCTTCCAACTGTCTGTT,-0.371
10,TATTCCATAGAACAGGATGGGG,-0.938
11,TTTATTTTCTCTTCCAACTGTC,0.553
12,TCCAACTGTCTGTTGAGCCGGG,-0.18

# Molecular target: TNK1
# Assay: as above
# Settings: shRNA
row,Sequence,sensor-assay potency score (higher = more potent)
1,TAGTGCTGTCTGGCACTCCTGG,-1.01
2,TTGCCTTCTTTCTGTCTCCATC,-1.2
3,TTTCTGTCTCCATCTATGCTTC,-0.886
4,TAATGCTCCAGGATGCGCCAGC,-0.794
5,TTCAGAGCTTCGGACAGTCTGC,-0.64
6,TCTCATAATCCATACTACCAGC,-1.03
7,TAGTGGGCAGACTAGATCCTTC,-0.841
